These results are taken from PubChem BioAssay.

Test [1] in a line: signal quenchers or enhancers, Cy5 substrate/SSB – biochemical, NIH Clinical Collection, E. coli SSB, artefact control for HCV NS3 helicase inhibitor project (AID 743268). The settings on record: Cy5-oligo bound E. coli SSB, fluorescence interference.
The subject of test [2] is Hepatitis C virus NS3 helicase. Description: blockers of NS3h binding to DNA – biochemical, fluorescence polarization, NIH Clinical Collection, primary screen (AID 743270). Particulars: NS3 helicase binding to Cy5-dT15 DNA, stronger effect = higher value, concentration not given here. (Fluorescence polarisation rises when a labelled molecule tumbles more slowly, as on binding a larger partner.)

For test [3], the target named is Single-stranded DNA-binding protein (Escherichia coli (strain K12)) (UniProt P0AGE0). Description: SSB-ssDNA binding inhibitors – biochemical, fluorescence polarization, NIH Clinical Collection, counter-screen for HCV NS3 helicase inhibitor project (AID 743271; in the data active = inhibition above about 28%). The settings on record: E. coli SSB-DNA binding, stronger effect = higher value, concentration not given here.
Test [4] can be described thus: compounds distorting NS3 helicase fluorescence signal – biochemical, NIH Clinical Collection, artefact control for HCV NS3 helicase inhibitor project (AID 743272).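 Also: HCV NS3 helicase with a Cy5 labelled single stranded DNA probe.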 The settings on record: fluorescence interference counterscreen, HCV NS3 helicase assay; stronger effect = lower value. In general terms: The purpose of a counterscreen is to sort out artefacts and off-target activity.

Test [5] in a line: Wnt pathway potentiators raising nuclear beta-catenin – imaging, WNT3A-conditioned medium, mouse C2C12, NPC library, primary screen (AID 1117326; in the data active = nuclear beta-catenin stimulation mostly above about 4.2%, no sharp cut-off; inactive = mostly below about 10%). The settings on record: stronger effect = higher value.
Test [6] is described as follows: stimulators of insulin release from INS-1E, primary screen, cell-based, 5 mM glucose, NPC library (AID 1117329;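 active = compound raises insulin release from rat beta cells at 5 mM glucose, no numeric limit stated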). Particulars: rat INS-1E insulin secretion, at 10 µM, stronger effect = higher value.
Test [7] in a line: growth inhibition of GSK3B-pretreated HCT116 cells – cell-based, CellTiter-Glo, 0.2 to 20 µM (AID 1117336;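 active = compounds lowering colon cancer cell viability after pretreatment blocking the GSK3B kinase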). The settings on record: HCT116 viability after GSK3B inhibitor, at 20 µM, stronger effect = higher value.
The nature of test [8]: inhibition of endothelial tube formation, primary screen, imaging, VEGF stimulated, CD31 staining, tube area, NPC library (AID 1117340;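 active = compound that reduces growth-factor-driven endothelial tube area in a mixed cell culture, no cutoff stated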). Particulars: VEGF-stimulated ADSC/ECFC co-culture, at 10 µM, stronger effect = higher value.
Test [9] is described as follows: GLP1 release stimulators, primary, NCI-H716, NPC library (AID 1117341;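 active = compound raises GLP1 secretion from the human gut endocrine cells, with no numeric limit stated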). Particulars: NCI-H716 cells, at 10 µM, stronger effect = higher value.
Test [10] in a line: HCT116 colon cancer cell growth inhibition, primary screen, CellTiter-Glo luminescence, NPC library (AID 1117342;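 active = compounds that lower survival of HCT116 colon cancer cells in the luminescence readout, no numeric limit stated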). Particulars: at 20 µM (top of the series). In general terms: Cellular ATP, detected with luciferase, serves as a proxy for viable cell number.
The nature of test [11]: reduced SW480 viability measured with CellTiter-Glo, NPC library, primary (AID 1117343;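 active = compounds that lower viability of the colon cancer cells in the luminescence readout, with no numeric limit stated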). The settings on record: CellTiter-Glo luminescence; at 20 µM (top of the series).
Test [12] is described as follows: NPC library primary testing for decreased DLD-1 cell viability via CellTiter-Glo (AID 1117346;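 active = compounds that lower survival of DLD-1 colon cancer cells in the luminescence readout, no cutoff given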). Particulars: DLD-1 viability, CellTiter-Glo luminescence; at 20 µM (top of the series).
Test [13] addresses 6-phosphogluconate dehydrogenase, decarboxylating (Homo sapiens) (UniProt P52209). Description: inhibition of human phosphogluconate dehydrogenase – biochemical, recombinant enzyme, NADPH absorbance, primary screen (AID 1159550;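 active = at least 20% inhibition of 6-phosphogluconate dehydrogenase activity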). The settings on record: recombinant 6PGD, NADPH absorbance 341 nm; at 10 µM; stronger effect = higher value.
Test [14] is described as follows: EMT-state selective cytotoxicity in co-culture – imaging, PC-3E GFP, TEM4-18 mCherry, primary screen (AID 1345086;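 active = compounds killing one labelled cell type while sparing the other, by normalised counts and ratio limits, not self-fluorescent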;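 as to all read-outs here: cells exposed to compound for 72 h before imaging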;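 as to red/green cell ratio (normalised): normalised mesenchymal count divided by normalised epithelial count so high means epithelial killing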). The settings on record: PC-3E GFP / TEM4-18 mCherry co-culture, imaging cell counts, at 1 µM; for red/green cell ratio (normalised): actives lie on both sides, counts scaled to control wells, 1 = unselective.
Test [15] in a line: MELAS cybrid and Rieske KO viability enhancers – cell-based, MELAS cybrids, Rieske KO mouse fibroblasts, CellTiter-Glo, primary screen (AID 1508586;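 active = mean z-score across replicates of 1.96 or higher in either the MELAS or the Rieske mutant cell line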;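 also: z relative to plate mean and SD of compound and empty wells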). Particulars: low glucose.
Test [16] concerns the target NAD(+) hydrolase SARM1 (Homo sapiens) (UniProt Q6SZW1). Description: blocking NAD cleavage by SARM1 SAM-TIR – cell lysate, NAD-Glo luminescence (AID 1508614;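 active = compound whose remaining NAD level is above about 45 nM, limit read from the data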;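 also: higher remaining NAD means stronger inhibition of SARM1 NADase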). The settings on record: SAM-TIR HEK293T lysate NADase, at 1 µM, stronger effect = higher value.
The target in test [17] is Mitogen-activated protein kinase 7 (Homo sapiens) (UniProt Q13164). Description: Gal4-ERK5 driven luciferase induction – cell-based, HTS, primary screen (AID 1508626;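 active = luciferase signal above three times the same-plate solvent-only control wells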;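 also: luciferase driven by Gal4-ERK5 fusion binding five Gal4 sites before minimal TATA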). Particulars: HeLa Gal4-ERK5 transactivation, 18 h, at 5 µM, stronger effect = higher value.
Sequence of Mitogen-activated protein kinase 7 (Homo sapiens) (Q13164 whole entry, looked up, the tested form may be a part): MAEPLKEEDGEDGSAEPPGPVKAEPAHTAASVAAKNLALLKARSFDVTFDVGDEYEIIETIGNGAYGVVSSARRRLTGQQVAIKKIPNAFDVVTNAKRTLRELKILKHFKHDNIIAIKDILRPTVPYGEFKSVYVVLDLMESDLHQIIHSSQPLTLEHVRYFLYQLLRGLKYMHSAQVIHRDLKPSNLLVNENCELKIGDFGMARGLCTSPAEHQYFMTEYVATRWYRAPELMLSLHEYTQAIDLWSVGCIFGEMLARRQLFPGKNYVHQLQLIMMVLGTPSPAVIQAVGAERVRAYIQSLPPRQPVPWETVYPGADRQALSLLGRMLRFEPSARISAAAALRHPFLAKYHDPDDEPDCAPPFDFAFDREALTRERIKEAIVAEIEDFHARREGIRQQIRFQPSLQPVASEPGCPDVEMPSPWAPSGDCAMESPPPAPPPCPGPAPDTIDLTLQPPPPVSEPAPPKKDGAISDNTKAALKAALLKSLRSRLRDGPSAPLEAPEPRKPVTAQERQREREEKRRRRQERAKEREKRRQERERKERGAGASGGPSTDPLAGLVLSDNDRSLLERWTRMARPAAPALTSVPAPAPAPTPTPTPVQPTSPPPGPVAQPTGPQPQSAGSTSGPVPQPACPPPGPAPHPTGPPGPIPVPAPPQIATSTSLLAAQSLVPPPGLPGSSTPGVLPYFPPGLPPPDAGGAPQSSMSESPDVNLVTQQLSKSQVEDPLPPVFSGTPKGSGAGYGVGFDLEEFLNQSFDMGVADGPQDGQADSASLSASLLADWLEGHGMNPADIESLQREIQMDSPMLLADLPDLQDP
Test [18] concerns F380Y. Description: BK channel mutant inhibitors and activators – cell-based, U2OS BacMam, thallium flux, beta subunits, selectivity assay, profiling panel (AID 1259406;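 active = thallium flux through the channel raised or lowered by more than 3 SD from vehicle-only wells, actives on both sides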;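 also: initial slope of Thallos dye fluorescence rise after thallium is added; log ratio against the mean of 0.3% DMSO vehicle wells on the same plate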). The settings on record: U2OS BacMam BK variants, at 30 µM.
Test [19] is described as follows: P. berghei load reduction in hepatocytes – cell-based, HepG2, luciferase luminescence, HepG2 viability, primary screen (AID 624349; in the data active = parasite load remaining mostly below about 12%, no sharp cut-off; inactive = mostly above about 10%;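 also: 100% = mean of DMSO negative control wells on the same plate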). Particulars: P. berghei liver stage in HepG2, luciferase luminescence, concentration not given here; parasite load remaining: stronger effect = lower value; viability: measured here: HepG2 viability without parasites.
Test [20] in a line: viability loss with induced miR-34 in A549 – imaging, A549 dox-inducible miR-34, nuclei and caspase counts, primary screen (AID 1347080;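 active = compounds whose cell count with miR-34 switched on is under 0.7 times the count with it off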). The settings on record: A549 miR-34 inducible, Hoechst nuclei count, 48 h.
The mark [21] stands for this setting: measured here: epithelial PC-3E GFP cell survival.
Where [22] appears, read: measured here: mesenchymal TEM4-18 mCherry cell survival.
The mark [23] stands for this setting: MELAS cybrid survival, CellTiter-Glo 48 h, stronger effect = higher value.
The mark [24] stands for this setting: Rieske KO mouse fibroblast survival, CellTiter-Glo 72 h.

Several values for one entry are separate records, joined by “and”; a condition that tells them apart may be missing. Identical values can stand only once. Activity calls are given as the source filed them. Unless noted, no rule for the calls is given here.

Sequence of NAD(+) hydrolase SARM1 (Homo sapiens) (Q6SZW1 whole entry, looked up, the tested form may be a part): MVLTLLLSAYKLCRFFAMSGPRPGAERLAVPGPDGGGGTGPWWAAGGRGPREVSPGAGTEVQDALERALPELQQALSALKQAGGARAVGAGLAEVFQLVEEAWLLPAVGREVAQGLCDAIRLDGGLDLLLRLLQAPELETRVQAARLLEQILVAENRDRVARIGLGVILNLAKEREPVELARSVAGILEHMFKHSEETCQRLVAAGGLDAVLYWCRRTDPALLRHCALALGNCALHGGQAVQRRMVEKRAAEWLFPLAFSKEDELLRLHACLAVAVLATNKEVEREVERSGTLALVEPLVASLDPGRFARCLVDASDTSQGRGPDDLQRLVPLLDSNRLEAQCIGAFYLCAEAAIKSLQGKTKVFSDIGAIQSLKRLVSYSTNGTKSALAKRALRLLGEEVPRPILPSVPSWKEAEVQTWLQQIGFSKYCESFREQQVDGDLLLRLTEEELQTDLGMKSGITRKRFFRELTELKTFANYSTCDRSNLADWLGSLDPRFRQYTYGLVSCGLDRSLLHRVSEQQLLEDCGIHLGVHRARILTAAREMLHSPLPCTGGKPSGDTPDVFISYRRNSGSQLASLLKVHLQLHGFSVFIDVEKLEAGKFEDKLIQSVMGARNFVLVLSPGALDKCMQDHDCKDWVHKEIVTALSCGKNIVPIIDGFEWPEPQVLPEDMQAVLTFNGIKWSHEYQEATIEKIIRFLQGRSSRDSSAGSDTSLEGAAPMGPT
Sequence of 6-phosphogluconate dehydrogenase, decarboxylating (Homo sapiens) (P52209 whole entry, looked up): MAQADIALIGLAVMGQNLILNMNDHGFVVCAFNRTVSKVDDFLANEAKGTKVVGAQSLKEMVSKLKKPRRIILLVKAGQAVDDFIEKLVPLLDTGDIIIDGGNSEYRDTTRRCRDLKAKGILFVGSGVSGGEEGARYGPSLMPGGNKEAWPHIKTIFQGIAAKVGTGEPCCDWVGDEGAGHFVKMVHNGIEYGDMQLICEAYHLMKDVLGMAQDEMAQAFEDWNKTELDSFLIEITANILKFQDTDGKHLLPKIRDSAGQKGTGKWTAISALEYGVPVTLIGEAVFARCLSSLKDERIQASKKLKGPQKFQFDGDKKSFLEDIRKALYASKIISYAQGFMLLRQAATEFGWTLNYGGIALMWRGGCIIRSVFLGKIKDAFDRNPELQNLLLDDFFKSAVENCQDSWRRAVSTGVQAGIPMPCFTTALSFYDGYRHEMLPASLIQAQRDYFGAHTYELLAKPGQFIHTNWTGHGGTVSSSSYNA

The term inhibition denotes the drop in the measured response relative to a control, in per cent. Consider `Cc1cccc(Nc2ccccc2C(=O)O)c1C`, for which the fluorescence ratio in [1] is 1 (inactive); in [4] it was 0.91 (inactive). Besides, the figures for the inhibition in test [2], in test [3] and in test [13] were -5% (inactive), 1.05% (inactive) and 17.3% (inactive), respectively. Also, the nuclear beta-catenin stimulation was 0.8% (inactive) in test [5] (at 10 µM) and 0.4% in [5] (stimulation, at 2 µM). Besides, the insulin secretion stimulation in test [6] was -1.6% (inactive). Further, in [7], the viability decrease is -0.3% (inactive). Moreover, the tube area decrease in test [8] was 18% (inactive). Besides, the GLP1 secretion stimulation in test [9] is -0.1% (inactive). The inhibition of viability in test [10] was -21% (inactive). Further, the viability decrease (inhibition) in test [11] is 29.6% (inactive); in test [12], 2.25% (inactive). Further, in test [14], the red/green cell ratio (normalised) was 0.92 (inactive). Besides, the normalised cell number in test [14] (setting [21]) amounted to 1.18; in test [14] (setting [22]), 1.08. Moreover, the z-score is -0.21 (inactive) and 0.386 (inactive) and -0.378 (inactive) in test [15] (setting [23]); -0.308 and -0.333 and -1.12 in [15] (setting [24]). Moreover, the remaining NAD in [16] was 10 nM (inactive). Besides, the luciferase signal in [17] is 232 AU (inactive). In test [18], the log fold change Tl+ flux is 0.0635 (inactive).
What is called viability is a read-out of living cells in per cent, often relative to untreated cells. In the case of `CCOc1ccc2ccccc2c1C(=O)N[C@@H]1C(=O)N2[C@@H]1SC(C)(C)[C@@H]2C(=O)O`, the parasite load remaining in test [19] is 85.4% (inactive) and 87.9% (inactive). The viability in test [19] was 103% and 91.5%. Besides, the fluorescence ratio in [1] is 1.06 (inactive); in test [4], 0.98 (inactive). The inhibition in test [2] is -10.4% (inactive); in [3] it was -6.58% (inactive); in test [13], -5.14% (inactive). Besides, the nuclear beta-catenin stimulation was -0.5% (inactive) in [5] (at 10 µM) and 0.1% in [5] (stimulation, at 2 µM). Moreover, the insulin secretion stimulation in test [6] is 0.3% (inactive). Besides, the viability decrease in test [7] is -12.1% (inactive). Also, in [8], the tube area decrease is -14.5% (inactive). The GLP1 secretion stimulation in test [9] was -2.2% (inactive). The inhibition of viability in test [10] was -10.6% (inactive). For the same compound, the viability decrease (inhibition) in test [11] is 39.8% (inactive); in test [12], -29.8% (inactive). Further, the fold change in test [20] (stronger effect = lower value, cell number ratio, induced over uninduced) was 1.06 (inactive) and 0.86 (inactive); in test [20] (measured here: relative caspase fold change +Dox/-Dox) it was 0.823 and 1.09. Further, the cell count was 9950 and 9060 in [20] (measured here: total cells with miR-34 induction, stronger effect = lower value); 9360 and 10500 in [20] (measured here: total cells without miR-34 induction). In addition, the values for the z-score in test [15] (setting [23]) and in test [15] (setting [24]) were 0.661 (inactive) and -0.47, respectively. The remaining NAD in test [16] was 10 nM (inactive). Besides, in [17], the luciferase signal is 76 AU (inactive). Besides, in [18], the log fold change Tl+ flux is -0.0205 (inactive).
Take `CC(=O)OCC[N+](C)(C)C`: the fluorescence ratio was 1.03 (inactive) in test [1] and 1.01 (inactive) in [4]. The inhibition is -0.45% (inactive) in test [2], 0.29% (inactive) in [3] and 14.7% (inactive) in test [13]. The nuclear beta-catenin stimulation in test [5] (at 10 µM) is 0.6% (inactive); in test [5] (stimulation, at 2 µM) it was 2.2%. For the same compound, the insulin secretion stimulation in test [6] is 0.3% (inactive). In test [7], the viability decrease is -38.1% (inactive). Moreover, the tube area decrease in test [8] was 19.9% (inactive). The GLP1 secretion stimulation in test [9] was -5.3% (inactive). For the same compound, the inhibition of viability in test [10] was 10.1% (inactive). The viability decrease (inhibition) in test [11] was 2.1% (inactive); in test [12], -14.9% (inactive). The red/green cell ratio (normalised) in test [14] is 1.07 (inactive). The normalised cell number in test [14] (setting [21]) was found to be 1.22; in test [14] (setting [22]), 1.3. Moreover, the z-score in test [15] (setting [23]) was -0.299 (inactive) and 0.505 (inactive); in test [15] (setting [24]), -0.06 and -0.687. In test [16], the remaining NAD is 10 nM (inactive). Moreover, in test [17], the luciferase signal is 60 AU (inactive). The log fold change Tl+ flux in test [18] is 0.0119 (inactive).
